From article PMC7862700, “An all-to-all approach to the identification of sequence-specific readers for epigenetic DNA modifications on cytosine”

Assays:
Test in all cases: DAPPL (digital affinity profiling via proximity ligation, sequencing); 10 mM Tris-HCl pH 7.5, 50 mM NaCl, 1 mM DTT, 4% glycerol, room temperature, 30 min; GST-TFs on glutathione beads, 16-mer random dsDNA library, 0.1% formaldehyde crosslink after washing; high values mean tight binding
FEV = target: T1, FEV (Homo sapiens, UniProt Q99581 1-238); settings: protein: recombinant; tags: N-terminal GST; dsDNA, one strand shown
T1 sequence: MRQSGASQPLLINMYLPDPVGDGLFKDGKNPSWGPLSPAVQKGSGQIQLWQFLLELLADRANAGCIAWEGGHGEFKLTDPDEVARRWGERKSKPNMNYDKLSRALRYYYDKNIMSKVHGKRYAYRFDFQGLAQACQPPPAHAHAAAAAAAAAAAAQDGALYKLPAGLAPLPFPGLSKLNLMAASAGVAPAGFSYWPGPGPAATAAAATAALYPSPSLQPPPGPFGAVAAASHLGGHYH
Method in brief: (§1)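 Yeast served to express human transcription factors as GST fusions, which were then captured on glutathione beads and labelled with DNA barcodes. Pooled with a tag-only sample, they were incubated with 200 nmole of a 16-mer random double-stranded DNA library for 30 min at room temperature in Tris/NaCl/DTT/glycerol buffer, washed, crosslinked with 0.1% formaldehyde, ligated by proximity, amplified by PCR and sequenced. Dividing each hexamer's read frequency for a factor by its frequency for the tag-only sample gives the binding signal.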

ETV5 = ETV5 (Homo sapiens, UniProt P41161 1-510); settings: protein: recombinant; tags: N-terminal GST; dsDNA, one strand shown
Sequence of ETV5 (P41161 whole entry): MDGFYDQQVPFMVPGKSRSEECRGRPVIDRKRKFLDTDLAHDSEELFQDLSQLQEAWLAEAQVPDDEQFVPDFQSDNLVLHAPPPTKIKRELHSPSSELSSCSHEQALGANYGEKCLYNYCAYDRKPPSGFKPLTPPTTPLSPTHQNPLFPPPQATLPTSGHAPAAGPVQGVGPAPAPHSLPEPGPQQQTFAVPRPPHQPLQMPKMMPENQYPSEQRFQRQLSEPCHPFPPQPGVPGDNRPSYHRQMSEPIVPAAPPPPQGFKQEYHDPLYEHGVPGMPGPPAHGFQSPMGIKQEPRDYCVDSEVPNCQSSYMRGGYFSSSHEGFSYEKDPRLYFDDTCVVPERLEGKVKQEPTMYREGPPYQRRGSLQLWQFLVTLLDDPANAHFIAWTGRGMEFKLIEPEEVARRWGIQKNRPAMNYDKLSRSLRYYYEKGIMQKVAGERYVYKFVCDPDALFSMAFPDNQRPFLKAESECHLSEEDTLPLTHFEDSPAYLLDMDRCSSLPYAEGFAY
Method in brief: as §1

HSF1 = HSF1 (Homo sapiens, UniProt Q00613 1-529); settings: protein: recombinant; tags: N-terminal GST; chain copies: 3; dsDNA, one strand shown
Sequence of HSF1 (Q00613 whole entry): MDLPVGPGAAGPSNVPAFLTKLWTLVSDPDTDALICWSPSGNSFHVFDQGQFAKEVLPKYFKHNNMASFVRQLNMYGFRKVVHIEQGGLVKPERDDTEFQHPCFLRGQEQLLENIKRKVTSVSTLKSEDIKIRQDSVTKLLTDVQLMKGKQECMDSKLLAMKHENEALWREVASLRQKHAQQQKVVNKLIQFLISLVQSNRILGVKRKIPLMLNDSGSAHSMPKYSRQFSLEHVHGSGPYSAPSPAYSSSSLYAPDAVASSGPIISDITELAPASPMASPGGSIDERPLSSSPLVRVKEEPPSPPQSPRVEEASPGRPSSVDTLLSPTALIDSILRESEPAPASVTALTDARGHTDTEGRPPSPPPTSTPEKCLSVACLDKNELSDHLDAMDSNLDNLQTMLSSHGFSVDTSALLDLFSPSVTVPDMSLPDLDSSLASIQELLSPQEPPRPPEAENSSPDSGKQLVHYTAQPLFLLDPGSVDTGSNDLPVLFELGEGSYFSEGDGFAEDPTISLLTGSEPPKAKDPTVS
Method in brief: as §1

SPIC = target: T2, SPIC (Homo sapiens, UniProt Q8N5J4 1-248); settings: protein: recombinant; tags: N-terminal GST; dsDNA, one strand shown
T2 sequence: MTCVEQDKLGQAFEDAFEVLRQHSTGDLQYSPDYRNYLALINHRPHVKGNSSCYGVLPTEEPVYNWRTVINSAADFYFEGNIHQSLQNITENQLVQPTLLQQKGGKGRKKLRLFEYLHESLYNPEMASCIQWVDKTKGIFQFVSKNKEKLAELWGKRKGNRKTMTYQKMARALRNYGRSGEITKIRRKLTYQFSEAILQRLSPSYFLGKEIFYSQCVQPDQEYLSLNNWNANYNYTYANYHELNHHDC
Method in brief: as §1

ELF4 = ELF4 (Homo sapiens, UniProt Q99607 1-663); settings: protein: recombinant; tags: N-terminal GST; dsDNA, one strand shown
Sequence of ELF4 (Q99607 whole entry): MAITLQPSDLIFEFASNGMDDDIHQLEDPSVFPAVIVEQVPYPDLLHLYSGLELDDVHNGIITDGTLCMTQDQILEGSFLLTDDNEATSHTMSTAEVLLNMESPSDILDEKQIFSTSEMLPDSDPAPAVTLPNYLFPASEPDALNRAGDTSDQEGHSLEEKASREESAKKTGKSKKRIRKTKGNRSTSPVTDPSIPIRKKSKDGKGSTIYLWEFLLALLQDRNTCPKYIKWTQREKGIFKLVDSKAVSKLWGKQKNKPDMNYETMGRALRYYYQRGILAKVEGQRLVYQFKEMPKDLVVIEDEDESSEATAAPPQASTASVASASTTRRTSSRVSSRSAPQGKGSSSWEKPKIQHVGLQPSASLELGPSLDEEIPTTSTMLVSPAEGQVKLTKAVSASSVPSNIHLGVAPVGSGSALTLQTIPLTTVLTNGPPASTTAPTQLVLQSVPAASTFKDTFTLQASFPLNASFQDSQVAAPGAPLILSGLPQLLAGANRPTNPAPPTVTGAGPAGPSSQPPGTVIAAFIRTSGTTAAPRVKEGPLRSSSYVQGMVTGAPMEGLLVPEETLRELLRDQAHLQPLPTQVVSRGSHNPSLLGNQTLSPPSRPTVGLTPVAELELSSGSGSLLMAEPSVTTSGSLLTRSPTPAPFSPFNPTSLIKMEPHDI
Method in brief: as §1

ELK4 = target: T3, ELK4 (Homo sapiens, UniProt P28324-2 1-405); settings: protein: recombinant; tags: N-terminal GST; dsDNA, one strand shown
T3 sequence: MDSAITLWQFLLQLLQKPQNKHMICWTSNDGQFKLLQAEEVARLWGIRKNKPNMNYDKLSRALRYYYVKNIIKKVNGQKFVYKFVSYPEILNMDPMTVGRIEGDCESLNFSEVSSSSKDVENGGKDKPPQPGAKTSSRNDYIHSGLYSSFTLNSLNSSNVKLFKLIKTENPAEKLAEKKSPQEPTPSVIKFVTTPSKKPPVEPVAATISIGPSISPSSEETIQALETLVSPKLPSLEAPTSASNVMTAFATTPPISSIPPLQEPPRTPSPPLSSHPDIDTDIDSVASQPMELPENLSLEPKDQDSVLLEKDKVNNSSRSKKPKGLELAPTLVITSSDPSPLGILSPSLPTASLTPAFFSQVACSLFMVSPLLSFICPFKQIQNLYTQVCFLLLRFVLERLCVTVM
Method in brief: as §1

ETV2 = target: T4, ETV2 (Homo sapiens, UniProt O00321 1-342); settings: protein: recombinant; tags: N-terminal GST; dsDNA, one strand shown
T4 sequence: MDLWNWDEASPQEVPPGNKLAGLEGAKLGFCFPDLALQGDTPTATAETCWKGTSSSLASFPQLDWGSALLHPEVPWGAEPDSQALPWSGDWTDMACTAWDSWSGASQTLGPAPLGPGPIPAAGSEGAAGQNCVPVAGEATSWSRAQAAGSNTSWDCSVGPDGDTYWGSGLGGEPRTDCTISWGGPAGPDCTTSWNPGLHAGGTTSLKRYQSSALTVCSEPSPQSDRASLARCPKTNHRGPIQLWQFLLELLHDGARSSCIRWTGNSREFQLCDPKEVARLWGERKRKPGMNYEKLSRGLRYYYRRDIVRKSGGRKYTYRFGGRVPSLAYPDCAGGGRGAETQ
Method in brief: as §1

ELF3 = target: T5, ELF3 (Homo sapiens, UniProt P78545 1-371); settings: protein: recombinant; tags: N-terminal GST; dsDNA, one strand shown
T5 sequence: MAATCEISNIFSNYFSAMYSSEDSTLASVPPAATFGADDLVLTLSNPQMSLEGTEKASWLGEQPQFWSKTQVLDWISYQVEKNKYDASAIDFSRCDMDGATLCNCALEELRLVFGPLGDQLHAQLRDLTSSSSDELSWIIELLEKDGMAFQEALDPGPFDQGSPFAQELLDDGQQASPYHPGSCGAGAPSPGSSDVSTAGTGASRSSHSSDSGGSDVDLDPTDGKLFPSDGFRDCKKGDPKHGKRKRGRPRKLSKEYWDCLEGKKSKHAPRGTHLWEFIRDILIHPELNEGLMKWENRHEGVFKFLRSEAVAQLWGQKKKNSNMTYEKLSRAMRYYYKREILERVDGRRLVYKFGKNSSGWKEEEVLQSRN
Method in brief: as §1

CRX = CRX (Homo sapiens, UniProt O43186 1-299); settings: protein: recombinant; tags: N-terminal GST; dsDNA, one strand shown
Sequence of CRX (O43186 whole entry): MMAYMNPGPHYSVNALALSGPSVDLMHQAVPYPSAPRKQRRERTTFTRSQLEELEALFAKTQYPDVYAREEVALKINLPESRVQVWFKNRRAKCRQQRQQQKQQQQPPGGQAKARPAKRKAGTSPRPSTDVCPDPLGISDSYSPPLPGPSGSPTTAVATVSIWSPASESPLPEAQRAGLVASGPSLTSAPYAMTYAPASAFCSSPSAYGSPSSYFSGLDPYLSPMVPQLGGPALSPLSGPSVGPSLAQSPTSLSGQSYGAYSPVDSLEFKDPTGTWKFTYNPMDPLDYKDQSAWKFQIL
Method in brief: as §1

ETV1 = ETV1 (Homo sapiens, UniProt P50549 1-477); settings: protein: recombinant; tags: N-terminal GST; dsDNA, one strand shown
Sequence of ETV1 (P50549 whole entry): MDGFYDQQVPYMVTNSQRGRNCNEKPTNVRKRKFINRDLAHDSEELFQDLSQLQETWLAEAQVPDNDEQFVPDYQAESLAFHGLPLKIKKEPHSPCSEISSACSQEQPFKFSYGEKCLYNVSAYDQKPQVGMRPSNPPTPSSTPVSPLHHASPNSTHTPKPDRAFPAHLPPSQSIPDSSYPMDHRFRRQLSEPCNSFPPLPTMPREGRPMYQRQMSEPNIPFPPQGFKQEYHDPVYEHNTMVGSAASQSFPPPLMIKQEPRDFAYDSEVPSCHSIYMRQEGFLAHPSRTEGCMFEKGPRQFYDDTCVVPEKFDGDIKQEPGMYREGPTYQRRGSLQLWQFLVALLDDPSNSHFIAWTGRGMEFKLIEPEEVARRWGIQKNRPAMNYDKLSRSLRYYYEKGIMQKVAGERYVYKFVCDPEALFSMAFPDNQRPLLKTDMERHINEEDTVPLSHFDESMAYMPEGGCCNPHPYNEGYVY
Method in brief: as §1

| Sequence | binding signal (FEV) | binding signal (ETV5) | binding signal (HSF1) | binding signal (SPIC) | binding signal (ELF4) | binding signal (ELK4) | binding signal (ETV2) | binding signal (ELF3) | binding signal (CRX) | binding signal (ETV1) |
| --- | --- | --- | --- | --- | --- | --- | --- | --- | --- | --- |
| CCCGAA | 1.37 fold enrichment (6-mer frequency, TF over GST control) | 1.36 fold enrichment (6-mer frequency, TF over GST control) | 2.56 fold enrichment (6-mer frequency, TF over GST control) | 1.45 fold enrichment (6-mer frequency, TF over GST control) | 1.37 fold enrichment (6-mer frequency, TF over GST control) | 1.34 fold enrichment (6-mer frequency, TF over GST control) | 1.29 fold enrichment (6-mer frequency, TF over GST control) | 1.47 fold enrichment (6-mer frequency, TF over GST control) | 1.61 fold enrichment (6-mer frequency, TF over GST control) | 1.29 fold enrichment (6-mer frequency, TF over GST control) |
| GCTTCG | 1.26 fold enrichment (6-mer frequency, TF over GST control) | 1.29 fold enrichment (6-mer frequency, TF over GST control) | 1.6 fold enrichment (6-mer frequency, TF over GST control) | 1.17 fold enrichment (6-mer frequency, TF over GST control) | 1.26 fold enrichment (6-mer frequency, TF over GST control) | 1.38 fold enrichment (6-mer frequency, TF over GST control) | 1.33 fold enrichment (6-mer frequency, TF over GST control) | 1.47 fold enrichment (6-mer frequency, TF over GST control) | 1.25 fold enrichment (6-mer frequency, TF over GST control) | 1.29 fold enrichment (6-mer frequency, TF over GST control) |
| CTGTTC | 1.33 fold enrichment (6-mer frequency, TF over GST control) | 1.39 fold enrichment (6-mer frequency, TF over GST control) | 1.38 fold enrichment (6-mer frequency, TF over GST control) | 1.44 fold enrichment (6-mer frequency, TF over GST control) | 1.42 fold enrichment (6-mer frequency, TF over GST control) | 1.19 fold enrichment (6-mer frequency, TF over GST control) | 1.38 fold enrichment (6-mer frequency, TF over GST control) | 1.63 fold enrichment (6-mer frequency, TF over GST control) | 1.07 fold enrichment (6-mer frequency, TF over GST control) | 1.46 fold enrichment (6-mer frequency, TF over GST control) |
| TAGCAC | 1.22 fold enrichment (6-mer frequency, TF over GST control) | 1.14 fold enrichment (6-mer frequency, TF over GST control) | 1.24 fold enrichment (6-mer frequency, TF over GST control) | 1.04 fold enrichment (6-mer frequency, TF over GST control) | 1.18 fold enrichment (6-mer frequency, TF over GST control) | 1.11 fold enrichment (6-mer frequency, TF over GST control) | 1.25 fold enrichment (6-mer frequency, TF over GST control) | 1.15 fold enrichment (6-mer frequency, TF over GST control) | 1.22 fold enrichment (6-mer frequency, TF over GST control) | 1.19 fold enrichment (6-mer frequency, TF over GST control) |
| TTCATT | 1.23 fold enrichment (6-mer frequency, TF over GST control) | 1.29 fold enrichment (6-mer frequency, TF over GST control) | 1.12 fold enrichment (6-mer frequency, TF over GST control) | 1.37 fold enrichment (6-mer frequency, TF over GST control) | 1.21 fold enrichment (6-mer frequency, TF over GST control) | 1.29 fold enrichment (6-mer frequency, TF over GST control) | 1.17 fold enrichment (6-mer frequency, TF over GST control) | 1.12 fold enrichment (6-mer frequency, TF over GST control) | 1.15 fold enrichment (6-mer frequency, TF over GST control) | 1.21 fold enrichment (6-mer frequency, TF over GST control) |
| CTCACA | 1.44 fold enrichment (6-mer frequency, TF over GST control) | 1.31 fold enrichment (6-mer frequency, TF over GST control) | 1.08 fold enrichment (6-mer frequency, TF over GST control) | 1.23 fold enrichment (6-mer frequency, TF over GST control) | 1.32 fold enrichment (6-mer frequency, TF over GST control) | 1.34 fold enrichment (6-mer frequency, TF over GST control) | 1.35 fold enrichment (6-mer frequency, TF over GST control) | 1.3 fold enrichment (6-mer frequency, TF over GST control) | 1.12 fold enrichment (6-mer frequency, TF over GST control) | 1.2 fold enrichment (6-mer frequency, TF over GST control) |
| AAATCT | 1.29 fold enrichment (6-mer frequency, TF over GST control) | 1.31 fold enrichment (6-mer frequency, TF over GST control) | 1.75 fold enrichment (6-mer frequency, TF over GST control) | 1.39 fold enrichment (6-mer frequency, TF over GST control) | 1.34 fold enrichment (6-mer frequency, TF over GST control) | 1.25 fold enrichment (6-mer frequency, TF over GST control) | 1.24 fold enrichment (6-mer frequency, TF over GST control) | 1.25 fold enrichment (6-mer frequency, TF over GST control) | 2.03 fold enrichment (6-mer frequency, TF over GST control) | 1.35 fold enrichment (6-mer frequency, TF over GST control) |
| TTGTAT | 1.26 fold enrichment (6-mer frequency, TF over GST control) | 1.26 fold enrichment (6-mer frequency, TF over GST control) | 1.21 fold enrichment (6-mer frequency, TF over GST control) | 1.28 fold enrichment (6-mer frequency, TF over GST control) | 1.35 fold enrichment (6-mer frequency, TF over GST control) | 1.43 fold enrichment (6-mer frequency, TF over GST control) | 1.4 fold enrichment (6-mer frequency, TF over GST control) | 1.34 fold enrichment (6-mer frequency, TF over GST control) | 1.42 fold enrichment (6-mer frequency, TF over GST control) | 1.3 fold enrichment (6-mer frequency, TF over GST control) |
